This is part of a sample that, as a whole, favours compounds with a hit. Of some 83,000 tested, about 20% had one in any assay.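 For each line, cells grew in 96-well plates with the test compound present at a single concentration for 48 hours.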 Calls of active or inactive are those of the source. How the source made its calls: active means growth percent below 10; inactive means the rest.
These compounds were tested on U251 CNS (assay: NCI-60 one-dose screen, 48 h (100 = growth as untreated, 0 = no growth, -100 = all killed)). Settings: 10 µM unless noted.
Cc1ccc2c(c1)C(=O)/C(=C/c1ccc(OCC(=O)c3ccccc3)cc1)O2 was tested, and the growth was 99.1% (inactive). For O=C1C2CC=CCC2C(=O)N1CNc1ccc(Cl)cc1 (stereo unspecified), the growth was 94.1% (inactive). In the case of O=C1C[C@H](Sc2nc(-c3ccc(F)cc3)cc(C(F)(F)F)n2)[C@H]2CO[C@@H]1O2, the growth is reported as 98.9% (inactive). With CCN(CC)CCCNc1cccc2c(SCc3ccccc3)ccnc12 the growth was 48.6% (inactive). Cc1cc(=O)oc2cc(Oc3nc(-c4cccs4)cn4c(-c5cccs5)cnc34)ccc12 was tested, and the growth was 47.5% (inactive). In the case of CCCCN(CCCC)Cc1c(C)[nH]c2cc(OC)ccc2c1=O, the growth is reported as 98.5% (inactive). In the case of CCCCCCCCCCCCCC1=NCCN1CCO, the growth is reported as 50.8% (inactive). With CCN1CCN(Cc2ccc(NC(=O)Nc3nc4ccc(Oc5ccnc(C(=O)NC)c5)cc4s3)cc2C(F)(F)F)CC1 the growth was -60.8% (active). In the case of CCCCN(CCCC)CCC(C)(O)c1cc2ccccc2c2ccccc12 (stereo unspecified), the growth is reported as 86.3% (inactive). With CCCCN(CC)CCCCCCCCCCN1CCCc2cc(OC)ccc21 the growth was 87.4% (inactive). In the case of N#Cc1ccc(NC(=O)Nc2ccc(Cc3ccc(NC(=O)Nc4ccc(C#N)cc4)cc3)cc2)cc1, the growth is reported as 34.4% (inactive). Clc1nc(Cl)c2c3c(sc2n1)CCCC3 was tested, and the growth was 49.7% (inactive). In the case of CCN(CC)c1ccc(/C=C/C2=[N+](C)c3ccccc3C2(C)C)cc1, the growth is reported as 13.8% (inactive). With COc1ccc(OCC(=O)Nc2ccc(-c3nc4ccccc4s3)cc2C)cc1 the growth was 96.2% (inactive). For COc1cc(-c2nc3ccccc3s2)ccc1NC(=O)COc1ccc(Cl)cc1, the growth was 41.9% (inactive). For CCN(CC)CC(O)CNc1c2ccc([N+](=O)[O-])cc2nc2cc(OC)c(OC)cc12 (stereo unspecified), the growth was -16.2% (active). Cc1ccc(/C=C2\Oc3cc(OCC(=O)c4ccc(Cl)cc4)ccc3C2=O)cc1 was tested, and the growth was 97.5% (inactive). With O=c1c(/C=C/c2ccco2)nnc(SCCN2CCOCC2)n1/N=C/c1ccc([N+](=O)[O-])cc1 the growth was 104% (inactive). In the case of CNC(=O)c1cc(Oc2ccc3nc(NC(=O)Nc4ccc(CN5CCOCC5)c(C(F)(F)F)c4)sc3c2)ccn1, the growth is reported as 22.2% (inactive). In the case of Cc1ccc(SCN2CCN(c3cccc(Cl)c3)CC2)cc1, the growth is reported as 89.1% (inactive). For COC1=CC(=O)C(OC)=C(OC)C1=O, the growth was 100% (inactive). In the case of CN(CC(=O)N(Cc1ccc(C2CCCCC2)cc1)c1ccc(C(=O)NO)cc1)S(=O)(=O)c1c(F)c(F)c(F)c(F)c1F, the growth is reported as 48.8% (inactive). O=C1Nc2c(ccc(Cl)c2Cl)/C1=C/c1cc(Br)c(O)c(Br)c1 was tested, and the growth was 66.2% (inactive). With Oc1ccccc1N=Cc1c(O)ccc2ccccc12 the growth was 83.3% (inactive). For c1ccc(CSc2ncnc3nc[nH]c23)nc1, the growth was 113% (inactive). In the case of CCN(CC)c1ccc(CNc2cc(C)nc3ccc(OC)cc23)cc1, the growth is reported as 25% (inactive). With CN(C)c1ccc(/C=C(\C#N)c2nc3ccccc3s2)cc1 the growth was 106% (inactive). CC1CN(Cc2ccco2)C(=S)N(c2ccccc2)C1=O (stereo unspecified) was tested, and the growth was 93.4% (inactive). C=C1CC[C@@H]2[C@](C)(COC(C)=O)[C@H](OC(C)=O)CC[C@@]2(C)[C@@H]1CC(NCc1ccc(F)cc1)C1=CCOC1=O (stereo partly specified) was tested, and the growth was 48% (inactive). With O=C(O)c1cccnc1Br the growth was 97.9% (inactive). With C=CC[N+]1(CC)CCN=C1CCCCCCCCCCCCCCCCC (stereo unspecified) the growth was -100% (active). For O=C1/C(=C\c2cn(C(=O)c3ccc(Cl)cc3)c3ccccc23)c2ccccc2N1c1c(Cl)cccc1Cl, the growth was 88.4% (inactive). In the case of CSc1[nH]c2ncnc(N)c2c1C#N, the growth is reported as 107% (inactive). For Cn1c2ccccc2c2c3c(c4c5ccccc5[nH]c4c21)C(=O)N(N)C3=O, the growth was 37.3% (inactive). For CC(=O)CC(C)(C)c1ccc(Cl)cc1, the growth was 98.7% (inactive). For OC(c1cc(-c2ccccc2)nc2ccc(Cl)cc12)C1CCCCN1 (stereo unspecified), the growth was 21.5% (inactive). CCN(CC)Cc1cc(Nc2c3ccccc3nc3cc(Cl)ccc23)ccc1O was tested, and the growth was -51.6% (active). For O=[N+]([O-])c1c(F)cccc1Nc1cccc(F)c1, the growth was 105% (inactive). COc1ccc(-c2cn3c(-c4ccc(OC)cc4)cnc3c(Oc3ccc4c(C)cc(=O)oc4c3)n2)cc1 was tested, and the growth was 22.6% (inactive).

What follows are compounds tested on PC-3 prostate in the same assay as above. Settings: 10 µM unless noted.
For O=C1C2CC=CCC2C(=O)N1CNc1ccc(Cl)cc1 (stereo unspecified), the growth was 76.9% (inactive). For O=C1C[C@H](Sc2nc(-c3ccc(F)cc3)cc(C(F)(F)F)n2)[C@H]2CO[C@@H]1O2, the growth was 96.2% (inactive). With CCN(CC)CCCNc1cccc2c(SCc3ccccc3)ccnc12 the growth was 17.7% (inactive). In the case of Cc1cc(=O)oc2cc(Oc3nc(-c4cccs4)cn4c(-c5cccs5)cnc34)ccc12, the growth is reported as 53% (inactive). In the case of CCCCN(CCCC)Cc1c(C)[nH]c2cc(OC)ccc2c1=O, the growth is reported as 85.2% (inactive). In the case of CCCCCCCCCCCCCC1=NCCN1CCO, the growth is reported as 31.6% (inactive). With CCN1CCN(Cc2ccc(NC(=O)Nc3nc4ccc(Oc5ccnc(C(=O)NC)c5)cc4s3)cc2C(F)(F)F)CC1 the growth was -63.3% (active). In the case of CCCCN(CCCC)CCC(C)(O)c1cc2ccccc2c2ccccc12 (stereo unspecified), the growth is reported as 47.5% (inactive). With CCCCN(CC)CCCCCCCCCCN1CCCc2cc(OC)ccc21 the growth was 29.9% (inactive). For N#Cc1ccc(NC(=O)Nc2ccc(Cc3ccc(NC(=O)Nc4ccc(C#N)cc4)cc3)cc2)cc1, the growth was 23.3% (inactive). In the case of Clc1nc(Cl)c2c3c(sc2n1)CCCC3, the growth is reported as 63.8% (inactive). In the case of CCN(CC)c1ccc(/C=C/C2=[N+](C)c3ccccc3C2(C)C)cc1, the growth is reported as 5.82% (active). For COc1ccc(OCC(=O)Nc2ccc(-c3nc4ccccc4s3)cc2C)cc1, the growth was 75.9% (inactive). In the case of COc1cc(-c2nc3ccccc3s2)ccc1NC(=O)COc1ccc(Cl)cc1, the growth is reported as 49.8% (inactive). In the case of CCN(CC)CC(O)CNc1c2ccc([N+](=O)[O-])cc2nc2cc(OC)c(OC)cc12 (stereo unspecified), the growth is reported as -53.4% (active). For Cc1ccc(/C=C2\Oc3cc(OCC(=O)c4ccc(Cl)cc4)ccc3C2=O)cc1, the growth was 428% (inactive). With O=c1c(/C=C/c2ccco2)nnc(SCCN2CCOCC2)n1/N=C/c1ccc([N+](=O)[O-])cc1 the growth was 96.5% (inactive). In the case of CNC(=O)c1cc(Oc2ccc3nc(NC(=O)Nc4ccc(CN5CCOCC5)c(C(F)(F)F)c4)sc3c2)ccn1, the growth is reported as 8.35% (active). Cc1ccc(SCN2CCN(c3cccc(Cl)c3)CC2)cc1 was tested, and the growth was 101% (inactive). With CN(CC(=O)N(Cc1ccc(C2CCCCC2)cc1)c1ccc(C(=O)NO)cc1)S(=O)(=O)c1c(F)c(F)c(F)c(F)c1F the growth was 88.1% (inactive). In the case of O=C1Nc2c(ccc(Cl)c2Cl)/C1=C/c1cc(Br)c(O)c(Br)c1, the growth is reported as 59.4% (inactive). With Oc1ccccc1N=Cc1c(O)ccc2ccccc12 the growth was 61.3% (inactive). c1ccc(CSc2ncnc3nc[nH]c23)nc1 was tested, and the growth was 112% (inactive). For CCN(CC)c1ccc(CNc2cc(C)nc3ccc(OC)cc23)cc1, the growth was 28.5% (inactive). For CN(C)c1ccc(/C=C(\C#N)c2nc3ccccc3s2)cc1, the growth was 105% (inactive). For CC1CN(Cc2ccco2)C(=S)N(c2ccccc2)C1=O (stereo unspecified), the growth was 86.5% (inactive). C=C1CC[C@@H]2[C@](C)(COC(C)=O)[C@H](OC(C)=O)CC[C@@]2(C)[C@@H]1CC(NCc1ccc(F)cc1)C1=CCOC1=O (stereo partly specified) was tested, and the growth was 20.8% (inactive). In the case of O=C(O)c1cccnc1Br, the growth is reported as 108% (inactive). With C=CC[N+]1(CC)CCN=C1CCCCCCCCCCCCCCCCC (stereo unspecified) the growth was -68.6% (active). For O=C1/C(=C\c2cn(C(=O)c3ccc(Cl)cc3)c3ccccc23)c2ccccc2N1c1c(Cl)cccc1Cl, the growth was 71.9% (inactive). With CSc1[nH]c2ncnc(N)c2c1C#N the growth was 110% (inactive). Cn1c2ccccc2c2c3c(c4c5ccccc5[nH]c4c21)C(=O)N(N)C3=O was tested, and the growth was 59.6% (inactive). For CC(=O)CC(C)(C)c1ccc(Cl)cc1, the growth was 93.6% (inactive). With OC(c1cc(-c2ccccc2)nc2ccc(Cl)cc12)C1CCCCN1 (stereo unspecified) the growth was 49.4% (inactive). CCN(CC)Cc1cc(Nc2c3ccccc3nc3cc(Cl)ccc23)ccc1O was tested, and the growth was -41.5% (active). In the case of O=[N+]([O-])c1c(F)cccc1Nc1cccc(F)c1, the growth is reported as 103% (inactive). In the case of COc1ccc(-c2cn3c(-c4ccc(OC)cc4)cnc3c(Oc3ccc4c(C)cc(=O)oc4c3)n2)cc1, the growth is reported as 17.7% (inactive).

Reference: PubChem BioAssay (NCI)
